The list is a sample of the results.
aSyn 5UTR act: Activators via SNCA 5'UTR binding, MLPCN; alpha-synuclein 5'UTR reporter, activators screen; activity score, % (tested at 7.5 µM), hits read low; 7.1% of 300,000 active; in the data active = activity score below about -60%
Starred values were filed as active, the others as inactive.

For CC(C)c1ccc(C(=O)Nc2ccc(CN3CCOCC3)cc2)cc1 the results were aSyn 5UTR act -68*.
Screening CCCOc1ccc(/C=N/Nc2ccccn2)cc1OC returned aSyn 5UTR act -177*.
CCn1c(/C=C/c2ccccc2)nc2ccccc21 was read as aSyn 5UTR act -157*.
CCC(=O)NC(c1ccc(OC)c(OC)c1)c1cc(Cl)c2cccnc2c1O (centres undefined) was read as aSyn 5UTR act 111.
Screening O=C(Nc1ccc2[nH]ncc2c1)c1ccccc1 returned aSyn 5UTR act -81*.
O=c1c2ccccc2c(C=Nc2cccc(O)c2)c(O)n1-c1ccc2c(c1)OCO2 was read as aSyn 5UTR act -151*.
COCC1CCN(C(=O)c2cc(COc3ccc(OC)c4ccccc34)on2)C1 (centres undefined) was read as aSyn 5UTR act -184*.
CCC(C)(C)c1ccc(Oc2ccc(N)cc2)cc1 was read as aSyn 5UTR act 127.
O=C1CCC(C(=O)N2CCCCO2)CN1CCc1ccccc1 (centres undefined) was read as aSyn 5UTR act -89*.
Screening CN1CCN(c2ccc(NC(=O)COc3ccccc3Cl)cc2)CC1 returned aSyn 5UTR act -65*.
CC(C)(C)C(=O)Nc1ccc(-c2csnn2)cc1 was read as aSyn 5UTR act -74*.
For CCCn1nnc(NC(=O)c2cc3ccccc3o2)n1 the results were aSyn 5UTR act -156*.
CCNC(=O)O/N=C(\C)c1sc(-c2ccc(Cl)cc2)nc1C was read as aSyn 5UTR act -77*.
`CC(=O)Nc1nnc(-c2ccc3c(c2)CCCC3)o1` gave aSyn 5UTR act -67*.
`Cc1ccc(NC(=O)c2noc3c2CCC3)cc1C` gave aSyn 5UTR act -75*.
Screening N#CCn1cc(/C=N/NC(=O)c2cc3c(ccc4ccccc43)o2)c2ccccc21 returned aSyn 5UTR act -112*.
CC1=NN(c2ccc(C(=O)O)cc2)C(=O)/C1=C/c1ccc(-c2ccccc2F)o1 was read as aSyn 5UTR act -88*.
`Cc1cccc(-n2ncc3c(N(C)C4CCCCC4)ncnc32)c1` gave aSyn 5UTR act 66.
For Cc1ccc(-c2noc(-c3ccoc3C)n2)cc1 the results were aSyn 5UTR act -186*.
Screening C/C(=N/NC(=O)c1cccs1)c1ccco1 returned aSyn 5UTR act -100*.
For Cc1ccc(NC(=O)c2ccc(N/N=C/c3cccc(O)c3)c([N+](=O)[O-])c2)cc1 the results were aSyn 5UTR act 42.
For Cc1cccc(-n2c(=S)[nH]c3c(oc4ccccc43)c2=O)c1 the results were aSyn 5UTR act -88*.
Cc1ccc(O)c(N=Nc2ccc(S(=O)(=O)N3CCCC3)cc2)c1 was read as aSyn 5UTR act -70*.
`Cc1ccccc1-c1nc(-c2ccc(Br)o2)no1` gave aSyn 5UTR act -110*.
CC1Cc2cc(S(=O)(=O)NCc3ccccc3)ccc2N1C(=O)C1CC1 (centres undefined) was read as aSyn 5UTR act -65*.
`Cc1ccc(C(=O)O/N=C(\N)c2ccccc2)c(Cl)c1` gave aSyn 5UTR act 85.
For CN1CCN(c2ccc(NC(=O)c3cccs3)cc2)CC1 the results were aSyn 5UTR act -88*.
Screening CCc1c(-c2ccccc2)nc2sc3c(c2c1N)CCCC3 returned aSyn 5UTR act -113*.
Screening CCOc1ccc(NC(=O)NCc2cccn2C)cc1 returned aSyn 5UTR act -87*.
COc1ccc(Nc2nc(N)nc(CSC(=S)N3CCCCC3)n2)cc1 was read as aSyn 5UTR act -62*.
For Cc1ccc(NC(=O)OCCNC(=O)OC(C)C)cc1 the results were aSyn 5UTR act -73*.
For CCC(=O)Nc1cccc(NC(=O)c2ccc3c(c2)OCCO3)c1 the results were aSyn 5UTR act -105*.
`c1ccc(CCCc2nc(-c3ccccn3)no2)cc1` gave aSyn 5UTR act -70*.
`Cc1[nH]n(-c2ccccc2)c(=O)c1N=Nc1cccc(Cl)c1` gave aSyn 5UTR act -202*.
CN(C)c1ccc(/C=N/NC(=O)c2ccccc2Cl)cc1 was read as aSyn 5UTR act -125*.
Cc1c(C(=O)NCc2ccccn2)oc2ccc(Br)cc12 was read as aSyn 5UTR act -131*.
`CCOc1ccc(/C=C/C(=O)C(C(N)=O)=C2SCCS2)cc1` gave aSyn 5UTR act -162*.
Cc1ccc(/C=C/C(=O)c2ccccc2O)cc1 was read as aSyn 5UTR act -121*.
O=C(O)C1CC=CCC1C(=O)Nc1ccc2c(c1)OCCO2 (centres undefined) was read as aSyn 5UTR act -73*.
O=C(CN1CCCCC1)Nc1nnc(-c2ccccc2)s1 was read as aSyn 5UTR act -77*.
`COc1ccccc1C(=O)n1nc(-c2ccccc2)nc1NCc1ccco1` gave aSyn 5UTR act -88*.
`c1ccc(Sc2ccccc2CN2CCCC2)cc1` gave aSyn 5UTR act 85.
CC(C)N1CCc2c(sc(NC(=S)NC(=O)c3ccccc3)c2C#N)C1 was read as aSyn 5UTR act -143*.
Fc1cccc2sc(Nc3nnc(-c4ccccc4)o3)nc12 was read as aSyn 5UTR act -90*.
For COc1ccc(C(=O)Nc2cc(OC)c(Cl)cc2OC)cc1 the results were aSyn 5UTR act -120*.
For CCOc1ccc2nc(/N=C/c3c(C)[nH]n(-c4ccc(C)cc4)c3=O)sc2c1 the results were aSyn 5UTR act -143*.
Screening COc1cc(/C=N/NC(=O)Nc2ccccc2)ccc1OC(C)=O returned aSyn 5UTR act -188*.

Screening data from PubChem.
